# Data taken from PubChem BioAssay (NCI).
# This is part of a sample that, as a whole, favours compounds with a hit. Of some 79,000 tested, about 15% had one in any assay. Values without a mark were called inactive. Activity calls are given as the source filed them. Cut-off read from the data, not from the text of the source: active = growth inhibition above about 70%; inactive = the rest.
# Experiment: NCI Yeast Anticancer Drug Screen. Data for the rad50EPP+ strain (AID 151);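 note: 0% = growth of vehicle-treated control cultures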
# Conditions: S. cerevisiae rad50 mutant strain, active compounds read high
# Experimental: Growth inhibition of yeast strains with defined genetic alterations is measured as a screen for potential anti-cancer activity. Selected strains with alterations in DNA damage repair or cell cycle control were exposed to compounds and growth inhibition was measured relative to vehicle treated controls. The strain used in this assay is rad50EPP+
SMILES,growth inhibition (at 1.2 µM) [%],growth inhibition (at 3.7 µM) [%],growth inhibition (at 11.0 µM) [%],growth inhibition (at 33.0 µM),growth inhibition (at 100.0 µM)
CC(C(=O)N1C(=O)N(C(=O)[C@H](C)C(O)c2ccccc2)[C@H](c2ccccc2)[C@H]1c1ccccc1)[C@@H](O)c1ccccc1 (stereo not given in full),-4,-4,-1,-3%,-11%
CCOC(=O)c1cc([N+](=O)[O-])cc([N+](=O)[O-])c1Sc1ncnc2nc[nH]c12,-6,-11,13,62%,82% (active)
CCN(CC)[P+](c1ccccc1O)(N(CC)CC)N(CC)CC,-35,-26,-33,-31%,-34%
CSC(=S)Nc1cccc(C)n1,-15,-19,-27,-24%,68%
Cc1c(Cl)ccc2c1S(=O)(=O)c1cccc(Cl)c1-2,-12,12,7,-37%,-17%
O=C1C=CC(=O)c2c(O)c(Nc3ccc(OC(F)(F)F)cc3)c(Cl)c(O)c21,2,8,21,70% (active),93% (active)
N#Cc1ccc(C2NN=CC23C(=O)c2ccccc2OC3c2ccccc2)cc1 (stereo not given),-2,0,-1,-3%,3%
CC(O)C(O)C(O)C(/C=N\Nc1ccccc1)=N/Nc1ccccc1 (stereo not given),14,26,39,50%,50%
